A word on the inhibition: it is the relative decrease from the control value, in per cent.

In all, about 190,000 compounds went through this assay and about 1,700 (0.89%) were called active. Only a selection was taken, and actives are over-represented in it overall. A number with no mark means an inactive call.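 The calls were made as follows: active = inhibition above the mean inhibition across all screened compounds plus 3 SD (cut at about 44% in these data); inactive = the rest.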

This test is described as follows: IL-6 driven STAT3 reporter inhibitors, primary screen, U3A cells, luciferase, luminescence, MLSCN library (AID 862).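 Also: 0% = DMSO only wells and 100% = 100 µM nifuroxazide control wells.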 Conditions: IL-6 STAT3-luciferase reporter, at 5.5 µM, stronger effect = higher value. For orientation: In a reporter assay the amount or activity of a reporter protein is the signal.
With `COc1cccc(-c2nc3ccc(N4CCN(C)CC4)cc3[nH]2)c1`, the inhibition is 85.4% (active).

Turning to `CN1CCN(c2cc(N3CCNCC3)ccc2[N+](=O)[O-])CC1`, the inhibition is -1.6%.

On to `COc1ccc(C(=O)CC2C(=O)N(C)C(=O)N(C)C2=O)cc1`, for which the inhibition was 8.6%.

Consider `Cc1c(C(=O)O)cccc1-n1c(C)cc(/C=C2\C(=O)NC(=O)N(c3ccc4c(c3)OCO4)C2=O)c1C`, for which the inhibition is 2.2%.

`Cc1cccc(-n2c(O)c(/C=N/N3CCOCC3)c(=O)[nH]c2=S)c1`: the inhibition is -17.9%.

As to `O=C(CN1CCCC1=O)NCCc1ccccc1`, the inhibition is 3.6%.

With `Cc1nc2ccc(N3CCN(C)CC3)cc2nc1C`, the inhibition was -6.4%.

As for `CC1=CC(=Cc2sc3ccccc3[n+]2C)C=C(C)O1`, the inhibition is 81.6% (active).

For the molecule `O=C(CCCn1c(=O)[nH]c2cc(Cl)ccc2c1=O)N1CCC2(CC1)OCCO2`, the inhibition was 14.5%.

Take `N#Cc1ccc(Cn2cc(C(=O)c3ccco3)c3ccccc32)cc1`: the inhibition is 10.3%.

(Values after PubChem BioAssay AID862 (The Scripps Research Institute Molecular Screening Center, 2007).)
